Source: PubChem BioAssay
Candida biofilm: clotrimazole potentiators killing Candida biofilms, primary screen, with clotrimazole, Alamar Blue; C. albicans biofilm + clotrimazole; inhibition, % at 6 µM; actives 0.14% (n = 85,000); AID 834, 2007;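 active means inhibition above 20%; inactive means inhibition below 20%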;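 further: preformed 24 hr biofilms exposed to compound for 48 hr; 0% = biofilm without compound and 100% = blank killed by clotrimazole plus chlorhexidine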
ERb coact inh: inhibitors of ERβ-SRC1 coactivator interaction, primary screen, biochemical, TR-FRET, ERβ LBD, SRC-1 peptide. AID 633, 2007. actives 1.3% (n = 86,000). TR-FRET ER-beta LBD / SRC1-Cy5 peptide binding; receptor agonist-loaded with 1 µM estradiol. inhibition, % at 25.6 µM;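 active means compounds whose percent inhibition of the receptor-coactivator binding signal exceeds about 50% in the single-dose screen, limit read from the data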;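 further: 0% = receptor plus peptide wells without compound and 100% = peptide-only wells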
Target sequence (Q92731 whole entry, looked up, the tested form may be a part): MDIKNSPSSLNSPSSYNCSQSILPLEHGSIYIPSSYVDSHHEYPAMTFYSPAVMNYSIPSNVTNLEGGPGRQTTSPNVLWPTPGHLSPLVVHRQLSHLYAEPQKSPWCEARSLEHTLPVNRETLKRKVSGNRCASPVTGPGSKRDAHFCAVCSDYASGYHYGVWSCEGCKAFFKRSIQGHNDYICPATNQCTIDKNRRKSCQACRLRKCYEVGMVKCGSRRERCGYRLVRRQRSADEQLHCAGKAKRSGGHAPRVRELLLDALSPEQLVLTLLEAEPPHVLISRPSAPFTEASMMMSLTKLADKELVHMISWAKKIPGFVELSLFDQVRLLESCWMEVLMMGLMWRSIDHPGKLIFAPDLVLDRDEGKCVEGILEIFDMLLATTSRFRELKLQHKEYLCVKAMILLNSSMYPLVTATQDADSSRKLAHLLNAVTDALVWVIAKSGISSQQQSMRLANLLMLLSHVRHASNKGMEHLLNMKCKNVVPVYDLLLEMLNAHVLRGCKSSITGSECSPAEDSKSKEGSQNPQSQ
ERa coact inh: ERα–SRC-1 coactivator interaction inhibitors, primary screen, biochemical, TR-FRET, ERα LBD, estradiol-bound; Estrogen receptor (Homo sapiens), P03372; TR-FRET ER-alpha LBD / SRC-1 peptide; inhibition, % at 25.6 µM; actives 1.7% (n = 86,000); in the data active means inhibition above about 50%;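 further: 0% = receptor plus peptide control and 100% = peptide only without receptor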
MT1-MMP txn act: MT1-MMP promoter reporter activation – cell-based, luciferase luminescence, primary screen; HT1080 MT1-MMP promoter luciferase reporter, overnight; stronger effect = higher value; AID 750, 2007; actives 0.16% (n = 86,000); activation factor at 10 µM;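 active means activation factor of at least 2 for MT1-MMP transcription at 10 µM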
ERa SRC1 pot: enhancers of ERα–SRC-1 coactivator binding, primary screen, biochemical, TR-FRET, ERα LBD, low estradiol | actives 1.3% (n = 86,000) | TR-FRET ERalpha-LBD/SRC-Cy5 coactivator binding, 2 h; 100 = basal binding, no effect | Estrogen receptor (Homo sapiens), P03372 | coactivator binding (% of control), % at 25.6 µM; in the data active means activity above about 200%;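 further: binding measured in presence of low estradiol as agonist stimulus; 0% = peptide alone without receptor and 100% = receptor with peptide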
Smad3 inh: Smad3/FoxH1 peptide binding inhibitors, primary screen, biochemical, TR-FRET. TR-FRET Smad3/Dy647-FoxH1 peptide binding, europium anti-His. inhibition, % at 25 µM. actives 0.29% (n = 88,000). AID 630, 2007;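 active means compounds that reduce the energy-transfer binding signal between the protein and its labelled peptide by more than half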;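 further: 0% = Smad3 plus labelled peptide maximal FRET and 100% = peptide-only background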
The depositor's hits bear a star; [ ] = remark or other dose. Rows were chosen to be rich in hits. Some 3.8% of all compounds tested hit in one or more screens of this group.

`COCCNC(=O)c1cc2ncc(Br)cn2n1` gave Candida biofilm 5.7, ERb coact inh 39.3, ERa coact inh 45.8, MT1-MMP txn act 1.1, ERa SRC1 pot 72.2 and Smad3 inh -12.1.
`Cc1ccc(-n2c(SCC(=O)Nc3ccc4c(c3)OCO4)nnc2-c2cccs2)cc1` gave Candida biofilm -3.8, ERb coact inh 39.1, ERa coact inh 85.3*[fluorescence artefact?], MT1-MMP txn act 1.1, ERa SRC1 pot 378.2*[fluorescence artefact?] and Smad3 inh -133.7.
`Cc1cc2oc(=O)cc(COC(=O)c3cccc(N(C)C)c3)c2cc1C` gave Candida biofilm 4.4, ERb coact inh 0.7, ERa coact inh 1.6, MT1-MMP txn act 1.2, ERa SRC1 pot 98.1 and Smad3 inh -2.5.
Screening O=C(NCCCN1CCc2ccccc2C1)C1CCN(c2nnc(-n3cccc3)s2)CC1 returned Candida biofilm 11.9, ERb coact inh 33.4, ERa coact inh 72.1*[fluorescence artefact?], ERa SRC1 pot 88.4 and Smad3 inh -7.8.
For Cc1cc(-c2nc3cccnc3s2)ccc1NS(=O)(=O)c1ccc2c(c1)OCCO2 the results were Candida biofilm 10.6, ERb coact inh 15.9, ERa coact inh 9.9, ERa SRC1 pot 204.1*[fluorescence artefact?] and Smad3 inh 3.0.
For O=C(Nc1nc2c(Cl)cccc2s1)c1ccc(Br)o1 the results were Candida biofilm -0.4, ERb coact inh -7.8, ERa coact inh -82.4, MT1-MMP txn act 1.2, ERa SRC1 pot 535.0*[fluorescence artefact?] and Smad3 inh -7.1.
For Cc1cc(C)c(C#N)c(SCc2ccccc2)n1 the results were Candida biofilm 4.8, ERb coact inh -2.7, ERa coact inh 1.4, MT1-MMP txn act 1.1, ERa SRC1 pot 94.5 and Smad3 inh -6.4.
`O=C(CS(=O)(=O)c1c[nH]c2ccccc12)NC1CCCCC1` gave Candida biofilm 6.1, ERb coact inh -2.3, ERa coact inh -0.5, ERa SRC1 pot 108.0 and Smad3 inh 3.8.
Screening CO[C@@H](NC(N)=O)C(=O)O returned Smad3 inh 0.1.
`O=C(O)CSCCc1ccccc1` gave Smad3 inh -16.3.
For CCOc1nc(-c2ccc(OC)cc2)ccc1-c1noc(-c2ccncc2)n1 the results were Candida biofilm -1.9, ERb coact inh 37.6, ERa coact inh 76.2*, MT1-MMP txn act 1.2, ERa SRC1 pot 138.4 and Smad3 inh 8.7.
Fc1ccc(CNc2nc3ccccc3n3cnnc23)cc1 was read as Candida biofilm 5.4, ERb coact inh 1.4, ERa coact inh 83.8*, ERa SRC1 pot 305.8*[fluorescence artefact?] and Smad3 inh 10.5.
`COCn1c(COc2ccc3ccccc3c2)nc2ccccc21` gave Candida biofilm 3.8, ERb coact inh -5.0, ERa coact inh -1.8, MT1-MMP txn act 2.3*, ERa SRC1 pot 85.5 and Smad3 inh 0.9.
COc1cccc(NS(=O)(=O)c2ccc3[nH]cc(C(=O)NCCN4CCOCC4)c(=O)c3c2)c1 was read as Candida biofilm 1.7, ERb coact inh -22.4, ERa coact inh 26.1, MT1-MMP txn act 1.1, ERa SRC1 pot 53.4 and Smad3 inh 19.7.
Screening CC(C)C(=O)Nc1ccc(C(=O)NC2CCSC2=O)cc1 (configuration not stated) returned Candida biofilm 5.8, ERb coact inh 7.7, ERa coact inh 14.6, MT1-MMP txn act 1.2, ERa SRC1 pot 204.2* and Smad3 inh 3.0.
`Cc1ccc(C)c(N2CCN(C(=O)CNS(=O)(=O)c3cccs3)CC2)c1` gave Candida biofilm 7.0, ERb coact inh -4.3, ERa coact inh -6.5, MT1-MMP txn act 1.1, ERa SRC1 pot 94.3 and Smad3 inh 1.6.
For O=C(O)c1ccccc1C(=O)N1CCN(c2cccc(Cl)c2)CC1 the results were Candida biofilm 6.0, ERb coact inh -6.2, ERa coact inh -3.6, MT1-MMP txn act 1.1, ERa SRC1 pot 119.7 and Smad3 inh -4.1.
Screening CC(=O)C1=C(O)C=C(c2ccco2)CC1c1ccco1 (configuration not stated) returned Candida biofilm 0.2, ERb coact inh 50.1*[fluorescence artefact?], ERa coact inh 16.7, MT1-MMP txn act 1.2, ERa SRC1 pot 85.6 and Smad3 inh -2.7.
Screening CC(=O)[C@@H](C)CCO[C@]1(C)OCC[C@@H]1C returned Smad3 inh -4.5.
`Cn1c(=O)oc2cc(S(=O)(=O)N3CCCC(C(=O)NC4CCCc5ccccc54)C3)ccc21` (configuration not stated) gave Candida biofilm 8.8, ERb coact inh 51.1*[fluorescence artefact?], ERa coact inh 15.8, ERa SRC1 pot 79.9 and Smad3 inh -0.8.
N[C@@H](CCCCO)C(=O)O was read as Smad3 inh -3.9.
Screening CCOC(=O)CSc1nc2cc(OC)ccc2cc1C#N returned Candida biofilm 6.3, ERb coact inh 37.6, ERa coact inh 12.6, MT1-MMP txn act 1.5, ERa SRC1 pot 346.5*[fluorescence artefact?] and Smad3 inh 15.3.
`O=C(NCc1ccccn1)c1ccc(/C=N/O)nc1` gave Candida biofilm 9.0, ERb coact inh 65.8*[fluorescence artefact?], ERa coact inh 1.1, MT1-MMP txn act 1.1, ERa SRC1 pot 92.1 and Smad3 inh 0.5.
`Cc1cc(C)n(CC(O)COc2ccccc2)n1` (configuration not stated) gave Candida biofilm 2.1, ERb coact inh -0.5, ERa coact inh 53.0*, MT1-MMP txn act 1, ERa SRC1 pot 100.6 and Smad3 inh 5.5.
Screening CCC(C)NS(=O)(=O)c1ccc(OCC(=O)N2CCC(C)CC2)cc1 (configuration not stated) returned Candida biofilm 4.5, ERb coact inh -26.1, ERa coact inh -17.5, MT1-MMP txn act 1.3, ERa SRC1 pot 95.6 and Smad3 inh 5.7.
Screening CSc1nnc(-c2sc3cc(C(F)(F)F)cnc3c2-c2ccccn2)n1C returned Candida biofilm 5.2, ERb coact inh -1.2, ERa coact inh 1.0, MT1-MMP txn act 1.2, ERa SRC1 pot 347.2*[fluorescence artefact?] and Smad3 inh 3.0.
Screening Cc1ccc(C)c(-n2nnnc2SCC(=O)c2ccc3c(c2)NC(=O)CO3)c1 returned Candida biofilm -4.1, ERb coact inh 1.7, ERa coact inh 19.9, MT1-MMP txn act 1.1, ERa SRC1 pot 231.7*[fluorescence artefact?] and Smad3 inh -5.5.
